# Laboratory results reported in PubChem BioAssay AID1159580 (chemical genetic matrix, 2015).
# Out of some 5,500 compounds screened, about 2,000 (36%) were called active. Roughly 18% stayed inconclusive and do not appear here. The list shows a part of the results. A number with no mark means an inactive call. No stated cut-off is given here; in the data, active means normalized growth mostly below about 0.91 (no sharp cut-off); inconclusive means no clear call, values can overlap the other calls; inactive means mostly above about 0.92.
# Assay: chemical genetic growth profiling, strain panel (AID 1159580);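 further: tested at 20 µM; growth read once vehicle control cultures reached saturation at 30 °C; 1 = growth at the plate median or of vehicle wells; lower values mean less growth of the strain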
# Settings: S. cerevisiae deletion strains, growth OD
compound,measurement,setting,value
O=C1c2ccccc2C(=O)C1c1ccc(Br)cc1,normalized growth,"locus YHR030C, strain SLT2, active compounds read low",0.851 (active)
same,normalized growth,"locus YHR079C, strain IRE1, active compounds read low",0.816 (active)
same,normalized growth,"locus YJL095W, strain BCK1, active compounds read low",0.888
same,normalized growth,"locus YJR066W, strain TOR1, active compounds read low",0.823 (active)
same,normalized growth,"locus YLR113W, strain HOG1, active compounds read low",0.717 (active)
same,normalized growth,"locus YNL183C, strain NPR1, active compounds read low",0.818 (active)
same,normalized growth,"locus YOR231W, strain MKK1, active compounds read low",0.853 (active)
same,normalized growth,"locus YPL256C, strain CLN2, active compounds read low",0.712 (active)
